Test results published in PubChem BioAssay (NCATS).
Inconclusive results are not listed. Active and inactive are the calls of the source. Calls follow the shape of the dose curve; as a rule, active = well fitted inhibition curve with a large enough effect; inconclusive = small, poorly fitted or top-dose-only effect; inactive = flat fitted curve, though single readings scatter.

test system: MCC-13; assay: qHTS assay to identify novel small-molecules to repurpose for Merkel cell carcinoma treatment (AID 1296009); conditions: MCC and control cell lines, CellTiter-Glo viability, 72 h; series mostly up to 46 µM; activity change, negative = cytotoxicity: at the top concentration; also: nearly all actives have a fitted effect of over 60% in size
Summary of the method: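 CellTiter-Glo luminescence after 72 hr compound exposure at 37 degree celsius gave cell viability. Libraries NPC and MIPE were run as 8- and 11-point dose responses; RLUs normalized to DMSO (negative) and no-cell (cytotoxicity) controls.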
% is scaled to controls: 0 for no effect and ±100 for the full control effect; potency is read from the fitted curve at half-maximal effect.

| SMILES | outcome | activity change, negative = cytotoxicity | Potency |
| --- | --- | --- | --- |
| C=C[C@@H]1CN2CCC1C[C@@H]2[C@@H](O)c1ccnc2ccccc12 (some centres undefined) | inactive |  |  |
| O=c1cccc2n1CC1CNC[C@H]2C1 |  | -7.38% (inactive) |  |
| CCC(=O)O[C@@H]1C=C2CCC3C(CCC4(C)C3CC[C@@H]4OC(=O)CC)C2CC1 (some centres undefined) |  | 6.04% (inactive) |  |
| CCNC(=O)C[C@@H]1N=C(c2ccc(Cl)cc2)c2cc(OC)ccc2-n2c(C)nnc21 |  | -26.9% (inactive) |  |
| CC1(N2CCC(n3c([C@@H]4CCCNC4)nc4ccccc43)CC2)CCCCCCC1 |  | -8.83% (inactive) |  |
| CC(C)NCC(O)c1ccc([N+](=O)[O-])cc1 (centres undefined) |  | 10.4% (inactive) |  |
| C[C@@H]1CC[C@H]2[C@@H](C)C(=O)O[C@@H]3O[C@@]4(C)CC[C@H]1[C@]32OO4 |  | -8.19% (inactive) |  |
| CN[C@@H](C)[C@H](O)c1ccccc1 |  | 15.4% (inactive) |  |
| O=C1CCC[C@@H]2[C@H]3CCCN4CCC[C@@H](CN12)[C@@H]34 |  | -1.89% (inactive) |  |
| C=CC(=O)NCNC(=O)C=C |  | 1.22% [at 92.7 µM] (inactive) |  |
| CC(C)(O)C(=O)Nc1ccc([N+](=O)[O-])c(C(F)(F)F)c1 |  | 2.44% (inactive) |  |
| Cc1ccc(Cl)c(O)c1 |  | 1.72% (inactive) |  |
| CC1=C(C(=O)O)N2C(=O)[C@@H](N)[C@H]2SC1 |  | 10% [at 16.1 µM] (inactive) |  |
| CC(C)[C@]12O[C@@H]1[C@@H]1O[C@]13[C@]1(O[C@H]1C[C@@H]1C4=C(CC[C@@]13C)C(=O)OC4)[C@H]2O |  | -69.2% (inactive) |  |
| COc1cc2cc(c1Cl)N(C)C(=O)C[C@H](OC(=O)C(C)C)[C@]1(C)O[C@H]1[C@H](C)[C@@H]1C[C@@](O)(NC(=O)O1)[C@H](OC)C=CC=C(C)C2 |  | -63.7% (inactive) |  |
| O=S(=O)(O)C(F)(F)C(F)(F)C(F)(F)C(F)(F)F |  | 6.15% [at 92.7 µM] (inactive) |  |
| CC(C)(C)c1cc(C=C(C#N)C#N)cc(Br)c1O |  | 9.83% (inactive) |  |

| SMILES | outcome | activity change, negative = cytotoxicity | Potency |
| --- | --- | --- | --- |
| CC(=Cc1csc(C)n1)[C@@H]1C[C@H]2O[C@]2(C)CCC[C@H](C)[C@@H](O)[C@@H](C)C(=O)C(C)(C)[C@@H](O)CC(=O)O1 |  | -38.7% (inactive) |  |
| C[C@]12CC[C@@H]3[C@@H](CCC4=CC(=O)CC[C@@H]43)[C@@H]1CC[C@@H]2OC(=O)CCc1ccccc1 |  | -5.49% (inactive) |  |
| NC1=NC(=O)N2CC12 (centres undefined) |  | 0.361% (inactive) |  |
| c1ccc2c(CN3CCNCC3)cccc2c1 |  | 1.85% (inactive) |  |
| CCCC[N+]1(C)[C@H]2CC(OC(=O)[C@H](CO)c3ccccc3)C[C@H]1[C@H]1O[C@H]12 (some centres undefined) |  | -2.43% (inactive) |  |
| CCOCCOC(C)=O |  | 8.88% [at 92.7 µM] (inactive) |  |
| C#CC1(O)CCC2C3CCC4=CC(=O)CCC4(C)C3CCC21C (centres undefined) |  | -2.84% (inactive) |  |
| COC(C)(C)CCCC(C)C/C=C/C(C)=C/C(=O)OC(C)C (centres undefined) |  | 10.1% (inactive) |  |
| NC1CC1c1ccccc1 (centres undefined) |  | 15.7% (inactive) |  |
| O=C1C=CC[C@@H]2[C@H]3CCCN4CCC[C@@H](CN12)[C@@H]34 |  | -3.25% (inactive) |  |
| O=C(O)COc1ccccc1 |  | -0.566% (inactive) |  |
| Cc1[nH]nc2ccc(-c3cncc(OC[C@@H](N)Cc4c[nH]c5ccccc45)c3)cc12 |  |  | 2350 nM (active) |
| C[C@]12CCC(=O)C(O)=C1CC[C@@H]1[C@H]3CCC(=O)[C@@]3(C)CC[C@@H]12 |  | -6.49% (inactive) |  |
| O=[N+]([O-])/N=C1\NCCN1Cc1ccc(Cl)nc1 |  | -6.7% (inactive) |  |
| O=C(N[C@@H](COc1ccc2[nH]c(=O)[nH]c2c1)c1ccccc1)c1cccn(Cc2ccc(F)c(F)c2)c1=O |  | 0.0697% (inactive) |  |
| C[C@]12Cc3cn[nH]c3C[C@@H]1CC[C@@H]1[C@H]2CC[C@@]2(C)[C@H]1CC[C@]2(C)O |  | -8.37% (inactive) |  |
| Nc1c(Cl)c(Cl)c(Cl)c(Cl)c1Cl |  | 8.93% [at 92.7 µM] (inactive) |  |
